Assay [1] in a line: p53 stabilisation in HPV-positive human cells, imaging, p53-positive nuclei imaging, 24 h, 48 h (AID 1508601). The conditions noted are these: 24/48 h.
Assay [2] concerns the target Cellular tumor antigen p53 (Homo sapiens) (UniProt P04637). The assay is described as above. The conditions noted are these: 24/48 h, stronger effect = higher value.
Setting [3] is: measured here: cell number at 24 h, concentration not given here.
The mark [4] stands for this setting: measured here: cell number at 48 h, concentration not given here.
Where [5] appears, read: measured here: p53 positive nuclei at 24 h, concentration not given here.
The mark [6] stands for this setting: measured here: cell number at 24 h, Library stock concentration: 46 uM.
Where [7] appears, read: measured here: cell number at 24 h, Library stock concentration: 278 uM.
[8] abbreviates: measured here: cell number at 24 h, Library stock concentration: 1.67 mM.
Where [9] appears, read: measured here: cell number at 24 h, Library stock concentration: 10 mM.
[10] abbreviates: measured here: cell number at 48 h, Library stock concentration: 46 uM.
The mark [11] stands for this setting: measured here: cell number at 48 h, Library stock concentration: 278 uM.
Where [12] appears, read: measured here: cell number at 48 h, Library stock concentration: 1.67 mM.
Where [13] appears, read: measured here: cell number at 48 h, Library stock concentration: 10 mM.
The mark [14] stands for this setting: Library stock concentration: 46 uM.
The mark [15] stands for this setting: Library stock concentration: 278 uM.
The mark [16] stands for this setting: Library stock concentration: 1.67 mM.
[17] abbreviates: Library stock concentration: 10 mM.
Setting [18] is: measured here: p53 positive nuclei at 24 h, Library stock concentration: 46 uM.
The mark [19] stands for this setting: measured here: p53 positive nuclei at 24 h, Library stock concentration: 278 uM.
The mark [20] stands for this setting: measured here: p53 positive nuclei at 24 h, Library stock concentration: 1.67 mM.
Where [21] appears, read: measured here: p53 positive nuclei at 24 h, Library stock concentration: 10 mM.
Setting [22] is: measured here: cell number at 24 h, Library stock concentration: 80 uM.
The mark [23] stands for this setting: measured here: cell number at 24 h, Library stock concentration: 400 uM.
[24] abbreviates: measured here: cell number at 24 h, Library stock concentration: 2 mM.
Where [25] appears, read: measured here: cell number at 24 h, Library stock concentration: 3.33 mM.
Where [26] appears, read: measured here: cell number at 48 h, Library stock concentration: 80 uM.
Setting [27] is: measured here: cell number at 48 h, Library stock concentration: 400 uM.
Where [28] appears, read: measured here: cell number at 48 h, Library stock concentration: 2 mM.
[29] abbreviates: measured here: cell number at 48 h, Library stock concentration: 3.33 mM.
The mark [30] stands for this setting: Library stock concentration: 80 uM.
The mark [31] stands for this setting: Library stock concentration: 400 uM.
The mark [32] stands for this setting: Library stock concentration: 2 mM.
The mark [33] stands for this setting: Library stock concentration: 3.33 mM.
Setting [34] is: measured here: p53 positive nuclei at 24 h, Library stock concentration: 80 uM.
The mark [35] stands for this setting: measured here: p53 positive nuclei at 24 h, Library stock concentration: 400 uM.
The mark [36] stands for this setting: measured here: p53 positive nuclei at 24 h, Library stock concentration: 2 mM.
The mark [37] stands for this setting: measured here: p53 positive nuclei at 24 h, Library stock concentration: 3.33 mM.

Screen size: about 5,700 compounds; about 85 (1%) were called active. Cut-off read from the data, not from the text of the source: active = p53-positive nuclei above about 36% (passing the limit was not always enough); inactive = the rest. This excerpt belongs to a sample that is enriched for actives.

Sequence of Cellular tumor antigen p53 (Homo sapiens) (P04637 whole entry, looked up): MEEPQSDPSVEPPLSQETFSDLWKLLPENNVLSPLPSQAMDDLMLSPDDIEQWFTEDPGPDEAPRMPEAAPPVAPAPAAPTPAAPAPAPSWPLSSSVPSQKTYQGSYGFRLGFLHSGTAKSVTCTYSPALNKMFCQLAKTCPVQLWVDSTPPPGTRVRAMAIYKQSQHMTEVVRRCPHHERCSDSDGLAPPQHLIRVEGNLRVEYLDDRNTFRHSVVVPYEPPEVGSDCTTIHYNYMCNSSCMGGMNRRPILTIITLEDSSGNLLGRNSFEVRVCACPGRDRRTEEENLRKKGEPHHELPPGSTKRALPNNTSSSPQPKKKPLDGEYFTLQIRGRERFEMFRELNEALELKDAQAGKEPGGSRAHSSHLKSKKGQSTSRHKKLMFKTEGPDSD

In the case of `O=S(=O)(NO)c1ccccc1`, the nuclei count, normalised in assay [1] (setting [3]) came out at 71.3%; in assay [1] (setting [4]), 77%. Besides, the p53-positive nuclei, normalised in assay [2] (concentration not given here) was 0.0111% (inactive); in assay [2] (setting [5]) it was -0.0732%.
For the compound `CCCCCCCCc1cccc(NC(=O)C(N)COP(=O)(O)O)c1` (stereo not given), the nuclei count, normalised is 114% in assay [1] (setting [6]); 118% in assay [1] (setting [7]); 113% in assay [1] (setting [8]); 108% in assay [1] (setting [9]); 110% in assay [1] (setting [10]); 108% in assay [1] (setting [11]). The nuclei count, normalised in assay [1] (setting [12]) is 107%; in assay [1] (setting [13]) it was 101%. Further, the p53-positive nuclei, normalised in assay [2] (setting [14]) was -0.108% (inactive); in assay [2] (setting [15]), 0.0439% (inactive); in assay [2] (setting [16]) it was -0.101% (inactive); in assay [2] (setting [17]), -0.166% (inactive); in assay [2] (setting [18]), 0.0125%; in assay [2] (setting [19]) it was -0.0546%. The p53-positive nuclei, normalised in assay [2] (setting [20]) was -0.0401%; in assay [2] (setting [21]), -0.218%.
With `CCCCCCCCCCCCCCCCCCCC(=O)NCCO`, the values for the nuclei count, normalised in assay [1] (setting [3]) and in assay [1] (setting [4]) were 110% and 108%, respectively. In addition, the p53-positive nuclei, normalised in assay [2] (concentration not given here) was -0.151% (inactive); in assay [2] (setting [5]), -0.0865%.
As for `CCCCc1nc2cc(C=CC(=O)NO)ccc2n1CCN(CC)CC`, the nuclei count, normalised in assay [1] (setting [22]) was determined as 95.3%; in assay [1] (setting [23]) it was 95.2%; in assay [1] (setting [24]) it was 78.6%; in assay [1] (setting [25]), 52.6%; in assay [1] (setting [9]), 51%; in assay [1] (setting [26]), 90.2%. Moreover, the nuclei count, normalised in assay [1] (setting [27]) worked out at 86.3%; in assay [1] (setting [28]) it was 62.7%; in assay [1] (setting [29]) it was 28.6%; in assay [1] (setting [13]), 28.2%. Further, the p53-positive nuclei, normalised in assay [2] (setting [30]) was 1.67% (inactive); in assay [2] (setting [31]), 3.58% (inactive); in assay [2] (setting [32]), 17.7% (inactive); in assay [2] (setting [33]), 87.1% (active); in assay [2] (setting [17]), 84.9% (active); in assay [2] (setting [34]), 5.63%. Also, the p53-positive nuclei, normalised in assay [2] (setting [35]) was 7.57%; in assay [2] (setting [36]), 33.7%; in assay [2] (setting [37]), 71.3%; in assay [2] (setting [21]) it was 79.8%.
`CCCCCc1ccc(C=CC(=O)Nc2ccccc2C(=O)O)cc1`: the nuclei count, normalised in assay [1] (setting [6]) was found to be 113%; in assay [1] (setting [7]) it was 109%; in assay [1] (setting [8]) it was 111%; in assay [1] (setting [9]) it was 109%; in assay [1] (setting [10]), 113%; in assay [1] (setting [11]), 110%. For the same compound, the nuclei count, normalised in assay [1] (setting [12]) is 110%; in assay [1] (setting [13]) it was 106%. The p53-positive nuclei, normalised was -0.18% (inactive) in assay [2] (setting [14]); -0.17% (inactive) in assay [2] (setting [15]); -0.244% (inactive) in assay [2] (setting [16]); -0.204% (inactive) in assay [2] (setting [17]); -0.087% in assay [2] (setting [18]); -0.151% in assay [2] (setting [19]). The p53-positive nuclei, normalised was -0.151% in assay [2] (setting [20]) and -0.0182% in assay [2] (setting [21]).
As for `COc1ccc(CNCC2COCCO2)cc1OC` (stereo not given), the nuclei count, normalised was found to be 101% in assay [1] (setting [3]) and 103% in assay [1] (setting [4]). Further, the results for the p53-positive nuclei, normalised in assay [2] (concentration not given here) and in assay [2] (setting [5]) were 0.0897% (inactive) and 0.164%, respectively.
With `O=C(NOCC(O)CO)c1ccc(F)c(F)c1Nc1ccc(I)cc1F` (stereo not given), the nuclei count, normalised was 110% in assay [1] (setting [22]); 101% in assay [1] (setting [23]); 91.9% in assay [1] (setting [24]); 96.8% in assay [1] (setting [25]); 99.9% in assay [1] (setting [9]); 106% in assay [1] (setting [26]). Besides, the nuclei count, normalised was 104% in assay [1] (setting [27]), 95.8% in assay [1] (setting [28]), 97.9% in assay [1] (setting [29]) and 95.8% in assay [1] (setting [13]). The p53-positive nuclei, normalised is -0.174% (inactive) in assay [2] (setting [30]); -0.189% (inactive) in assay [2] (setting [31]); 0.0424% (inactive) in assay [2] (setting [32]); -0.685% (inactive) in assay [2] (setting [33]); 0.268% (inactive) in assay [2] (setting [17]); 0.00674% in assay [2] (setting [34]). For the same compound, the p53-positive nuclei, normalised in assay [2] (setting [35]) is 0.0842%; in assay [2] (setting [36]), -0.07%; in assay [2] (setting [37]), -0.375%; in assay [2] (setting [21]), 0.0144%.
Regarding `O=Nc1c(O)[nH]c2c(Cl)c(Cl)ccc12`, the nuclei count, normalised in assay [1] (setting [22]) is 111%; in assay [1] (setting [23]), 99.5%; in assay [1] (setting [24]), 83.2%; in assay [1] (setting [9]), 73.5%; in assay [1] (setting [26]), 109%; in assay [1] (setting [27]), 99%. Further, the nuclei count, normalised stood at 54.9% in assay [1] (setting [28]) and 33.7% in assay [1] (setting [13]). Further, the p53-positive nuclei, normalised in assay [2] (setting [30]) was 0.16% (inactive); in assay [2] (setting [31]) it was -0.101% (inactive); in assay [2] (setting [32]), 48.3% (inactive); in assay [2] (setting [17]), 84.3% (active); in assay [2] (setting [34]), 0.217%; in assay [2] (setting [35]), 0.0912%. The p53-positive nuclei, normalised was 2.93% in assay [2] (setting [36]) and 8.66% in assay [2] (setting [21]).

Source of the values: PubChem BioAssay AID1508601 (ICCB-Longwood Screening Facility, Harvard Medical School, 2020).
